Nine compounds from PubChem BioAssay (EPA / NIEHS) can be followed below.

As usually defined, the AC50 is the concentration at which the activity in the assay is half-maximal.

The target in test [1] is rat CYP3A2, Cyp3a2 (gene 266682) (UniProt P05183). The test is described as follows: NVS_ADME_rCYP3A2: NovaScreen (NVS) CYP450-related Enzyme Activity (ADME) Assay for rat CYP3A2 (AID 2283128). The method in brief:
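Cell-free rat CYP3A2 enzyme assay with fluorescent substrate, read 0.5 h after dosing. Primary duplicate screen at 10 uM; actives run in concentration-response up to 20 uM, relative to acetonitrile baseline.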

For test [2], the target named is human Caspase 5 (CASP5), CASP5 (gene 838) (UniProt P51878). The test is described as follows: NVS_ENZ_hCASP5: NovaScreen (NVS) Enzymatic Assay for human Caspase 5 (CASP5) (AID 2283137). In a few lines: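 Recombinant E. coli-expressed human caspase 5 in a cell-free enzyme assay; fluorescence intensity read 2 hours after chemical dosing. Single-concentration duplicate screen at 25 uM, then concentration-response up to 50 uM for hits; DMSO negative control.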
human Caspase 5 (CASP5), CASP5 (gene 838), sequence (P51878 whole entry, looked up): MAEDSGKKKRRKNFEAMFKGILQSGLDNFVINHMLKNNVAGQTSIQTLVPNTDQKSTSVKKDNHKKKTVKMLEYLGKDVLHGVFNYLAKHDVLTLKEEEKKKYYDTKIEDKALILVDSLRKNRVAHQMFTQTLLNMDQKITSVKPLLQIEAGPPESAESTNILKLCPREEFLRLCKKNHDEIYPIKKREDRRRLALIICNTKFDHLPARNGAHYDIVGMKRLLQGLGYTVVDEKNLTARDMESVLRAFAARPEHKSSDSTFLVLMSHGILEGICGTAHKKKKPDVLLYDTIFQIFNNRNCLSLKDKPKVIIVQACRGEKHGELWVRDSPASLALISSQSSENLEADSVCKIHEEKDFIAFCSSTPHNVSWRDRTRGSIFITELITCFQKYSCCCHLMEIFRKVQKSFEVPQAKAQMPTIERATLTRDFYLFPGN

Test [3] deals with human AKT serine/threonine Kinase 2 (AKT2), AKT2 (gene 208) (UniProt P31751). The experiment in a line: NVS_ENZ_hAKT2: NovaScreen (NVS) Enzymatic Assay for human AKT serine/threonine Kinase 2 (AKT2) (AID 2283141). In a few lines:
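Cell-free fluorescence/electrophoretic mobility shift readout of recombinant human AKT2 activity, 1 h after chemical dosing. Duplicate primary screen at 25 uM, then singleton concentration-response up to 50 uM; loss of signal versus DMSO baseline.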

The target in test [4] is human Caspase 4 (CASP4), CASP4 (gene 837) (UniProt P49662). The experiment in a line: NVS_ENZ_hCASP4: NovaScreen (NVS) Enzymatic Assay for human Caspase 4 (CASP4) (AID 2283143). The method in brief:
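The cell-free assay used E. coli-expressed enzyme with a fluorogenic substrate, read 2 h after dosing. Signal loss was scored versus DMSO. Screening was in duplicate at 25 uM, then singleton concentration-response up to 50 uM.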

The target in the next test is Caspase-3 (Homo sapiens) (UniProt P42574). The experiment in a line: NVS_ENZ_hCASP3: NovaScreen (NVS) Enzymatic Assay for human Caspase 3 (CASP3) (AID 2283139). The method in brief: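 Recombinant human caspase-3 from E. coli with a fluorogenic substrate, read by fluorescence 1 h after dosing. Primary screen in duplicate at 25 uM. Actives (for example ≥30% inhibition) rerun as concentration-response up to 50 uM.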
Caspase-3 (Homo sapiens), sequence (P42574 whole entry, looked up): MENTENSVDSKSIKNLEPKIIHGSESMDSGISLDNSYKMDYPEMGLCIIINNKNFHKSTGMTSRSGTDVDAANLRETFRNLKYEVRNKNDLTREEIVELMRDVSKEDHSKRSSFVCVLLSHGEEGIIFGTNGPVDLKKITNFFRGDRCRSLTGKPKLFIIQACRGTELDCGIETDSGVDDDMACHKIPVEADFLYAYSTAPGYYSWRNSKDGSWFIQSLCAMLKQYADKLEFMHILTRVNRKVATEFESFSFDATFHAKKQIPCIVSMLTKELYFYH

Test [5] concerns the target human Caspase 8 (CASP8), CASP8 (gene 841) (UniProt Q14790). The experiment in a line: NVS_ENZ_hCASP8: NovaScreen (NVS) Enzymatic Assay for human Caspase 8 (CASP8) (AID 2283146). The method in brief: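 E. coli-expressed enzyme was used in a cell-free fluorogenic substrate assay read 1 h after dosing. Loss of signal was scored relative to DMSO, and the primary screen was run in duplicate at 25 uM.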

For test [6], the target named is human Elastase, ELANE (gene 1991) (UniProt P08246). The test is described as follows: NVS_ENZ_hElastase: NovaScreen (NVS) Enzymatic Assay for human Elastase (AID 2283153). The method in brief:
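Cell-free elastase from human neutrophils, 1.5 h after dosing, activity read by absorbance. Primary screen in duplicate at 25 uM; hits (e.g., 30% inhibition) rerun in singleton concentration-response up to 50 uM, fitted versus DMSO.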

Test [7] deals with human AKT serine/threonine Kinase 1 (AKT1), AKT1 (gene 207) (UniProt P31749). The experiment in a line: NVS_ENZ_hAKT1: NovaScreen (NVS) Enzymatic Assay for human AKT serine/threonine Kinase 1 (AKT1) (AID 2283138). In a few lines:
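Cell-free recombinant enzyme with substrate; activity read by fluorescence intensity after electrophoretic mobility shift separating substrate from product, 1 h after dosing. Single-concentration duplicates at 25 uM, then singleton concentration-response up to 50 uM; loss of signal versus DMSO.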

Test [8] addresses human Beta-secretase (BACE), BACE1 (gene 23621) (UniProt P56817). The test is described as follows: NVS_ENZ_hBACE: NovaScreen (NVS) Enzymatic Assay for human Beta-secretase (BACE) (AID 2283140).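 Note: hits are inhibitors that reduce fluorescent substrate signal versus DMSO.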 The method in brief: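 Cell-free fluorescence-intensity assay of recombinant BACE1 expressed in SF9 cells, read 1 hour after dosing. Loss of signal indicates reduced protease activity, fitted relative to DMSO negative control. Primary screen at 25 uM in duplicate; actives followed in concentration series.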

Test [9] concerns the target human Ephrin type-B Receptor 1 (EphB1), EPHB1 (gene 2047) (UniProt P54762). The test is described as follows: NVS_ENZ_hEphB1: NovaScreen (NVS) Enzymatic Assay for human Ephrin type-B Receptor 1 (EphB1) (AID 2283154). In a few lines: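 Cell-free kinase assay with recombinant enzyme, fluorescent substrate and electrophoretic mobility-shift separation of substrate and product; read 1 h after dosing. Single-concentration duplicate screen at 25 uM; loss of signal versus DMSO baseline.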

For test [10], the target named is human Acid Phosphatase 1 (ACP1), ACP1 (gene 52) (UniProt P24666). The experiment in a line: NVS_ENZ_hACP1: NovaScreen (NVS) Enzymatic Assay for human Acid Phosphatase 1 (ACP1) (AID 2283136). In a few lines: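 Recombinant enzyme expressed in Sf9 cells, tested cell-free; activity read by fluorescence with electrophoretic mobility shift separation of substrate and product, 1.5 h after dosing. Primary screen in duplicate at 25 uM, actives then run in concentration series; loss of signal versus DMSO.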

In the next test the target is CDK2 (gene 1017) (UniProt P24941). The experiment in a line: NVS_ENZ_hCDK2: NovaScreen (NVS) Enzymatic Assay for human Cyclin-Cependent Kinase 2 (CDK2) (AID 2283144). The method in brief:
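Cell-free recombinant human CDK2 with fluorescent substrate, product separated by electrophoretic mobility shift; 1 hr read. Primary screen at 25 uM in duplicate, actives retested in concentration-response up to 50 uM; loss of signal versus DMSO.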

In test [11] the target is human Casein Kinase 2- alpha 2 beta 2 (CK2a2b2), CSNK2A1 (gene 1457) (UniProt P68400). The test is described as follows: NVS_ENZ_hCK2a2b2: NovaScreen (NVS) Enzymatic Assay for human Casein Kinase 2- alpha 2 beta 2 (CK2a2b2) (AID 2283147). The method in brief: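 Cell-free recombinant CK2 α2β2 holoenzyme with a fluorescent peptide substrate; product separated by electrophoretic mobility shift and read 1 h after dosing. Single-point screen at 25 uM in duplicate; actives were followed with concentration-response up to 50 uM versus DMSO.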

Test [12] deals with human Casein Kinase 1-delta (CK1D), CSNK1D (gene 1453) (UniProt P48730). The experiment in a line: NVS_ENZ_hCK1D: NovaScreen (NVS) Enzymatic Assay for human Casein Kinase 1-delta (CK1D) (AID 2283148). The method in brief:
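Recombinant human CK1-delta, cell-free; fluorescent substrate with electrophoretic mobility-shift separation of product, read 1 h after dosing. Single 25 uM duplicate screen, then concentration-response up to 50 uM; loss of signal vs DMSO.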

Test [13] has as its target human Colony Stimulating Factor 1 Receptor (CSF1R), CSF1R (gene 1436) (UniProt P07333). The test is described as follows: NVS_ENZ_hCSF1R: NovaScreen (NVS) Enzymatic Assay for human Colony Stimulating Factor 1 Receptor (CSF1R) (AID 2283150). In a few lines: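 Cell-free recombinant human CSF1R kinase with fluorescent substrate, product separated by electrophoretic mobility shift; read 1 h after dosing. Primary screen at 25 uM in duplicate, actives then in concentration-response up to 50 uM, relative to DMSO.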

Test [14] addresses human Ephrin type-A Receptor 1 (EphA1), EPHA1 (gene 2041) (UniProt P21709). The experiment in a line: NVS_ENZ_hEphA1: NovaScreen (NVS) Enzymatic Assay for human Ephrin type-A Receptor 1 (EphA1) (AID 2283158).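 Note: activity is signal loss versus DMSO meaning EphA1 kinase inhibition.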 In a few lines: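 Fluorescent substrate conversion, resolved by mobility-shift separation, measured 1 hour post-dosing using recombinant enzyme; signal loss relative to DMSO baseline. Single-concentration duplicates at 25 uM preceded singleton concentration series topping at 50 uM.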

Test [15] concerns the target Histone deacetylase 3 (Homo sapiens) (UniProt O15379). The test is described as follows: NVS_ENZ_hHDAC3: NovaScreen (NVS) Enzymatic Assay for human Histone Deacetylase 3 (HDAC3) (AID 2283163). In a few lines: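 Recombinant human HDAC3 with fluorescent substrate, 1 h after dosing; product separated from substrate by electrophoretic mobility shift and read by fluorescence. Primary screen at 25 uM in duplicate; actives (e.g. ≥30% inhibition) retested in concentration-response up to 50 uM.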

For test [16], the target named is human Dual Specificity Protein Phosphatase 3 (DUSP3), DUSP3 (gene 1845) (UniProt P51452). The experiment in a line: NVS_ENZ_hDUSP3: NovaScreen (NVS) Enzymatic Assay for human Dual Specificity Protein Phosphatase 3 (DUSP3) (AID 2283152).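 Note: phosphatase activity of recombinant human DUSP3 on a fluorogenic substrate without cells.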 In a few lines:
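Cell-free assay with recombinant human DUSP3 and fluorogenic substrate, read by fluorescence intensity. Primary screen ran duplicate at 25 uM; actives followed up in concentration series; loss of signal versus DMSO scored.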

“And” between values parts separate entries of the source, which are not always exact repeats. Equal entries are not always repeated. Inconclusive results are not listed. A structure can be active in one record and inactive in another. The source made the active and inactive calls. Rule for the calls: active = hit-call score of the fitted dose curve at least 0.9, where 1 is the maximum; inconclusive = response in the unintended direction; inactive = score below 0.9.

human Caspase 4 (CASP4), CASP4 (gene 837), sequence (P49662 whole entry, looked up): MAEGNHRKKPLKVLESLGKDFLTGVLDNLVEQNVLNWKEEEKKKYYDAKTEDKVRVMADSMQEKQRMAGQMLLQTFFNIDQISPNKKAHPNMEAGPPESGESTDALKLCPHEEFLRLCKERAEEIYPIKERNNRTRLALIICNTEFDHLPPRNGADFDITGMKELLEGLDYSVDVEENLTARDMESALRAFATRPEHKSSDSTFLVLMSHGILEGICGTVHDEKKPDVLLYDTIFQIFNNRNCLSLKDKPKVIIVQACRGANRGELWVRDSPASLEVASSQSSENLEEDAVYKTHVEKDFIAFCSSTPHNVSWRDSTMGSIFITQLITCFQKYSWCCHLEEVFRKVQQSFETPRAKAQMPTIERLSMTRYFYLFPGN
Histone deacetylase 3 (Homo sapiens), sequence (O15379 whole entry, looked up): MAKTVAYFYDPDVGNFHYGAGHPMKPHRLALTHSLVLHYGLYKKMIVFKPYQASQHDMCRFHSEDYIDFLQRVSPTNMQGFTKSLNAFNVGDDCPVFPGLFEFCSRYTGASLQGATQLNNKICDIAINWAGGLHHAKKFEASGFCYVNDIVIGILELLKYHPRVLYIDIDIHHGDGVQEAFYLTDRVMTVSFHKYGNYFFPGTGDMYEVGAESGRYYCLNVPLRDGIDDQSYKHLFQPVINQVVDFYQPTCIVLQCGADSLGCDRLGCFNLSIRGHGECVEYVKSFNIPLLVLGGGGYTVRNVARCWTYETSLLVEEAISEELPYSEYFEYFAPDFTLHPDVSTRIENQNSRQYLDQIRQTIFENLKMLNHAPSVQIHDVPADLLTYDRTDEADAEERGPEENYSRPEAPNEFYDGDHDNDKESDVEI
human AKT serine/threonine Kinase 1 (AKT1), AKT1 (gene 207), sequence (P31749 whole entry, looked up): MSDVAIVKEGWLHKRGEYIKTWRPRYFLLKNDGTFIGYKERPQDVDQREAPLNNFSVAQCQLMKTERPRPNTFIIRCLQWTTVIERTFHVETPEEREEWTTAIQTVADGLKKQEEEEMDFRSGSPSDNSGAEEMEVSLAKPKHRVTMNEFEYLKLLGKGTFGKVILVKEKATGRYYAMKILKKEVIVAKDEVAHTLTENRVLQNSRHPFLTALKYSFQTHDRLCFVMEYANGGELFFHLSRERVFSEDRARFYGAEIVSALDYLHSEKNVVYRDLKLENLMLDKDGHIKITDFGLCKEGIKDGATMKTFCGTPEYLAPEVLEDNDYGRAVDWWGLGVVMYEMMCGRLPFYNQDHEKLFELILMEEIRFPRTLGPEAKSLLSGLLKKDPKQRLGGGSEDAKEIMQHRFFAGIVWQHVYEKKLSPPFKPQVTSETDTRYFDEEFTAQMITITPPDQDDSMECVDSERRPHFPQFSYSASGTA
human Colony Stimulating Factor 1 Receptor (CSF1R), CSF1R (gene 1436), sequence (P07333 whole entry, looked up): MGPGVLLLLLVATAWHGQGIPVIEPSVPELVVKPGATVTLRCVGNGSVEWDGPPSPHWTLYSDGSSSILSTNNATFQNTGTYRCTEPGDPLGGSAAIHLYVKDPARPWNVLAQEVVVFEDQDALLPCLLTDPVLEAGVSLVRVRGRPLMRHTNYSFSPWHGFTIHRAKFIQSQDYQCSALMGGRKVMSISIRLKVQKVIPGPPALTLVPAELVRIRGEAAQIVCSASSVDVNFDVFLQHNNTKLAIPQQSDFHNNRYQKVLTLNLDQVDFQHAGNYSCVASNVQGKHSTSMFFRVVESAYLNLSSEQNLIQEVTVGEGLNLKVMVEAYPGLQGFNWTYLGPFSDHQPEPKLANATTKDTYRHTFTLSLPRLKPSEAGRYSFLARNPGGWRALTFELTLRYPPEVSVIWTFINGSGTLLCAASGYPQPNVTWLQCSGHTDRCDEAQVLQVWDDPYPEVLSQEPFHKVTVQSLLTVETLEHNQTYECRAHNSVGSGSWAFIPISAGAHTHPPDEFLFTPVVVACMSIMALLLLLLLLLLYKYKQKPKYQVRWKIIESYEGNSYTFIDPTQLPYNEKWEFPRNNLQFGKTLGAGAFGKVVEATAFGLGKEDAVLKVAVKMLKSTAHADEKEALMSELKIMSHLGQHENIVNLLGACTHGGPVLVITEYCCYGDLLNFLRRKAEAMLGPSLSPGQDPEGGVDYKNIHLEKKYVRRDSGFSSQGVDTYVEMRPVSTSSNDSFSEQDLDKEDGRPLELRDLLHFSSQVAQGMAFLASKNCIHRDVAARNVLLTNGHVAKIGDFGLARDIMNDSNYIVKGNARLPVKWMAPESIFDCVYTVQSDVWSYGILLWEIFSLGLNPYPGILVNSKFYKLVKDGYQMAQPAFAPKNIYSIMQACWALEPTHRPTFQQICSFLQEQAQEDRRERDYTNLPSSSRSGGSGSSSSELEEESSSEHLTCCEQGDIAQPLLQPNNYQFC
human AKT serine/threonine Kinase 2 (AKT2), AKT2 (gene 208), sequence (P31751 whole entry, looked up): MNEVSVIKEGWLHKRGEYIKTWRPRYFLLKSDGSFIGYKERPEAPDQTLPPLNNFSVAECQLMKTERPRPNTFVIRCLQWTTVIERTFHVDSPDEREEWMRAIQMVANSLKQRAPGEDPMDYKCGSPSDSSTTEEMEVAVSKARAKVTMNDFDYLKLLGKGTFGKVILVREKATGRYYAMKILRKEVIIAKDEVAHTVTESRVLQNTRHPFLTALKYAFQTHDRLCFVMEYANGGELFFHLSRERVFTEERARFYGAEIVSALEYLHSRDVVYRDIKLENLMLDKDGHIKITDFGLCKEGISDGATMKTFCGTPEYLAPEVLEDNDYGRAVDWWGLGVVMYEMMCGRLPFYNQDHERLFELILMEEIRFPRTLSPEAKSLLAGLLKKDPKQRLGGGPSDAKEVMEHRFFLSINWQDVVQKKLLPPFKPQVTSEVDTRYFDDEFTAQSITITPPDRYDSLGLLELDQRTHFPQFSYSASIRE
rat CYP3A2, Cyp3a2 (gene 266682), sequence (P05183 whole entry, looked up): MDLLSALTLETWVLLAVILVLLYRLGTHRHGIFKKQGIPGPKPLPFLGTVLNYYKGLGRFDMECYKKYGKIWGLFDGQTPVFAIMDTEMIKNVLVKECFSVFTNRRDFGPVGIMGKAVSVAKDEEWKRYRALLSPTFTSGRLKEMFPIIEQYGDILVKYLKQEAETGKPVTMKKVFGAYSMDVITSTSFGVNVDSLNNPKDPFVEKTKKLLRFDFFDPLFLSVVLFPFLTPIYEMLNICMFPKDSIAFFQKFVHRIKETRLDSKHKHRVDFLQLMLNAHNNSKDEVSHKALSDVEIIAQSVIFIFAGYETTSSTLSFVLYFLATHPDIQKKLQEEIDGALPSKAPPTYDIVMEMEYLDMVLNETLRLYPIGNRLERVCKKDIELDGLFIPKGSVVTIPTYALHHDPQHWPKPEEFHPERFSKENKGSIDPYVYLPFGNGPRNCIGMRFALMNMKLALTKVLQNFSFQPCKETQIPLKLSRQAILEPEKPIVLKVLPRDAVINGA
human Beta-secretase (BACE), BACE1 (gene 23621), sequence (P56817 whole entry, looked up): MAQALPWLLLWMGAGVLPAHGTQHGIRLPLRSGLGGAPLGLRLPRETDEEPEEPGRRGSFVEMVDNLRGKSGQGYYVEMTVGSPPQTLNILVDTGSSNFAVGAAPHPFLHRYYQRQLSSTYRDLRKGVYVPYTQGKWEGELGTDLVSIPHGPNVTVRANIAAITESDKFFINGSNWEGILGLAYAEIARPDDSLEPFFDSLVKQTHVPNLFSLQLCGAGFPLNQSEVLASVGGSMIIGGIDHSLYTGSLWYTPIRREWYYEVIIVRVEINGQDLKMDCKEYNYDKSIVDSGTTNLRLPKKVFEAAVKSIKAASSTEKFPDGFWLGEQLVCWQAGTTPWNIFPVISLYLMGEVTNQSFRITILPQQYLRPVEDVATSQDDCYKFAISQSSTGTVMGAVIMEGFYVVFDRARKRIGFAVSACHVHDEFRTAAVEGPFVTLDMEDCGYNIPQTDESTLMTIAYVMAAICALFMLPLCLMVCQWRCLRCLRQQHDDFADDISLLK
human Caspase 8 (CASP8), CASP8 (gene 841), sequence (Q14790 whole entry, looked up): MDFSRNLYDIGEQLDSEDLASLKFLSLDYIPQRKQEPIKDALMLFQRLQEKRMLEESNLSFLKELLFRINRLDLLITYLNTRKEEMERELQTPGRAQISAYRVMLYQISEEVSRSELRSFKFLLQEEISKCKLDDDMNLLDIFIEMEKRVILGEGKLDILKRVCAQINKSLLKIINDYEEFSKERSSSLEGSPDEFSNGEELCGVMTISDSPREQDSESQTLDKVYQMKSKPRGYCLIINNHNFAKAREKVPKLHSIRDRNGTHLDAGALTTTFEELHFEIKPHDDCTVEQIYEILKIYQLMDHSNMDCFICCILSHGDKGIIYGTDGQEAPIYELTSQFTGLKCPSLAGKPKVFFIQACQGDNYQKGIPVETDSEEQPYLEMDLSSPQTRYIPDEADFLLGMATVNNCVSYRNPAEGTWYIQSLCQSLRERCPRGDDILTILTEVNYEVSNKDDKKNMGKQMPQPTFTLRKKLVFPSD

Consider `CCN(Cc1c(F)cccc1Cl)c1c([N+](=O)[O-])cc(C(F)(F)F)cc1[N+](=O)[O-]`, for which the AC50 in [1] was 4.04 µM (active).

For the compound `CCC(O)=C1C(=O)CC(C(=O)O)CC1=O` (centres undefined), the result in test [2], in [3] and in test [4] was inactive.

On to `COC(=O)c1cccc(C)c1S(=O)(=O)NC(=O)Nc1nc(OCC(F)(F)F)nc(N(C)C)n1`, for which the outcome (in the test with Caspase-3 (Homo sapiens); in test [5]; in test [6]) was inactive.

`CN(C)C(=O)Nc1ccc(Cl)c(Cl)c1`: the call in test [7] was inactive.

On to `Oc1ccc(C(c2ccc(O)cc2)C(Cl)(Cl)Cl)cc1`, for which the AC50 in test [1] is 2.7 µM (active); in [2] it was 10.1 µM (active); in test [8], 4.96 µM (active). For the same compound, the call in test [9] was inactive.

With `S=C(S)NCCNC(=S)S.[Mn+2].[S-]C([S-])=NCCN=C([S-])[S-].[Zn+2]`, the AC50 in test [10] is 4.22 µM (active) and 4.27 µM (active); in [7] it was 683 nM (active) and 1.49 µM (active); in test [8], 9.11 µM (active); in [3], 1.64 µM (active) and 1.94 µM (active); in test [4], 0.179 µM (active); in the test with CDK2 (gene 1017) it was 0.879 µM (active). For the same compound, the AC50 was 5.4 µM (active) in test [11]; 18.2 µM (active) and 33.6 µM (active) in test [12]; 963 nM (active) and 315 nM (active) and 12.9 µM (active) in test [13]; 43.5 µM (active) in [14]; 10 µM (active) and 445 nM (active) in test [15]. Also, the call (with Caspase-3 (Homo sapiens); in test [4]; in test [5]; in [14]) was inactive.

On to `CCCCC(CC)CN1C(=O)C2C3C=CC(C3)C2C1=O` (centres undefined), for which the AC50 in [1] was 6.87 µM (active). In addition, in test [3], the call was inactive.

On to `CCCCOC(=O)[C@@H](C)Oc1ccc(Oc2ccc(C(F)(F)F)cn2)cc1`, for which the compound was classed as inactive in [7], in [8] and in test [16].

`CSC(=O)c1cccc2nnsc12`: the AC50 in test [1] is 1.79 µM (active). Also, the compound was classed as inactive in test [15].
